Source: PubChem BioAssay (Tox21)
Inconclusive results are not listed. Where a call stands in place of a potency, no number is given. Where a structure was tested more than once in an assay, its records may differ in their call. Activity calls are given as the source filed them. Calls come from the whole dose curve; as a rule, active = well fitted cell-killing curve with a large enough effect in the repeat runs; inconclusive = weak or mixed curves, or effect the other way; inactive = flat fitted curve, though single readings scatter.

Test: qHTS RealTime-Glo MT Cell Viability Assay in HEK293 cells - 24 hour (AID 1224886); note: nearly all actives have a fitted effect of over 50% in size
Conditions: RealTime-Glo luminescence; series mostly up to 76.8 µM
From the text: National Center for Advancing Translational Sciences [NCATS]
NIH Chemical Genomics Center [NCGC]
U.S. Environmental Protection Agency [EPA]
National Institutes of Environmental Health Sciences [NIEHS]
National Toxicology Program [NTP]
U.S. Food and Drug Administration [FDA]
Measure of cell viability is critical in the cell-base assay. Analysis of cell viability is necessary for the characterization of cell responses to cytotoxic drugs and environmental stress. A RealTime-Glo MT Cell Viability Assay to monitor cell viability in real time of continues cell culture during 40 hours of compound treatment was used to screen Tox21 10K library compounds in Hek293 cells. The RealTime-Glo MT Cell Viability Assay is a nonlytic, homogeneous, bioluminescent method to measure cell viability in real time using a simple, plate-based method. The assay involves adding NanoLuc luciferase and a cell-permeant prosubstrate to cells in culture. Viable cells reduce the proprietary prosubstrate to generate a substrate for NanoLuc luciferase. This substrate diffuses from cells into the surrounding culture medium, where it is rapidly used by the NanoLuc Enzyme to produce a luminescent signal. The signal correlates with the number of viable cells, making the assay well suited for cytotoxicity studies.
Tox21 Assay Protocol Summary:
The mixture of Hek293 cell suspension and reagents were dispensed at 600cells/6 ul/well in 1536-well tissue culture treated black solid bottom plates using a Multidrop dispenser. After the assay plates were incubated at a 37 C/5% CO2 incubator for 5 hours, 23 nL of compounds dissolved in DMSO, positive and negative controls was transferred to the assay plate by a pintool work station. The plates were incubated at 37 C for 40 hours. The luminescence intensity were measured at 0h, 8h, 16h, 24h, 32h and 40h time points using ViewLux plate reader during compound treatment.
Potency is the fitted concentration of half-maximal effect.

Compound | Potency
O=C(Cl)c1ccccc1 | inactive
CC(C)N(Cc1ccccc1)C(=O)C(C)(C)C | inactive
COC(=O)[C@@H](N)CCCN/C(N)=N/[N+](=O)[O-] | inactive
CCN(CCO)CCO | inactive
OCC(Cl)CCl (stereo not given) | inactive
O=C(Cl)/C=C/C(=O)Cl | inactive
C[N+]1(C)CCCCC1 | inactive
CCN[C@@H](C)Cc1cccc(C(F)(F)F)c1 | inactive
CC(=NC#N)N(C)Cc1ccc(Cl)nc1 | inactive
CCCN1CCC[C@@H]2Cc3[nH]ncc3C[C@H]21 | inactive
CNC(=O)NC(O)C(Cl)(Cl)Cl (stereo not given) | inactive
Clc1nc(Cl)nc(Nc2ccccc2Cl)n1 | inactive
COc1cc(CC(C)N)cc(OC)c1OC (stereo not given) | inactive
COc1ccc(CN2CCNCC2)c(OC)c1OC | inactive
N[C@@H]1C[C@H]1c1ccccc1 | inactive
CCCCCCCC(=O)Cl | inactive
CC(C)C(C)(N)C#N (stereo not given) | inactive
C[C@@H](N)[C@@H](O)c1ccccc1 | inactive
NC(=O)CS(=O)C(c1ccccc1)c1ccccc1 (stereo not given) | inactive
C=CCCC#N | inactive

Compound | Potency
O=C(O)C(Br)(Br)Br | inactive
CCC1(c2ccccc2)CCC(=O)NC1=O (stereo not given) | inactive
CCC(C(N)=O)N1CCCC1=O (stereo not given) | inactive
CCSC(=O)Cl | inactive
NNC(N)=O | inactive
ClC1=C(Cl)C2(Cl)C(CBr)CC1(Cl)C2(Cl)Cl (stereo not given) | 49 µM (active) and inactive
CCN(CCO)CCn1c(Cc2ccccc2)nc2c1c(=O)n(C)c(=O)n2C | inactive
O=C(O)C(F)(F)C(F)(F)C(F)(F)C(F)(F)C(F)(F)C(F)(F)F | inactive
COc1cccc(C=O)c1 | inactive
ClCCCCCCCl | inactive
CCC(=O)OC1(c2ccccc2)CCN(C)CC1 | inactive
CCCC(C)C1(CC)C(=O)N=C(S)NC1=O (stereo not given) | inactive
COc1ccc(C=O)cc1O | inactive
C#CC(C)(C)O | inactive
C=CC=O | inactive
CCOC(=O)N(C)N=O | inactive
CCCOC(=O)c1cncn1C(C)c1ccccc1 (stereo not given) | inactive
C=C(Cl)CSC(=S)N(CC)CC | inactive
CC(Cc1ccccc1)NCCn1cnc2c1c(=O)n(C)c(=O)n2C (stereo not given) | 21.6 µM (active)
O=C(Cl)C(Cl)(Cl)Cl | inactive
